From PubChem BioAssay
Hsp90 Hop PPI – qHTS Assay for Disrupters of an Hsp90 Co-Chaperone Interaction; actives 0.44% (n = 71,000); AlphaScreen TPR2A-His6 binding biotin-Hsp90 C-terminal peptide; Hsp90 C-terminal peptide / TPR2A (Hop) interaction, human; Potency, µM (top dose mostly 57 µM), for the others: top-dose activity change, negative = inhibition; active = well fitted curve in either direction with a large enough effect; inconclusive = small, poorly fitted or top-dose-only effect, or another doubt; also: potency is read from the fitted curve at half-maximal effect; % is scaled to controls: 0 for no effect and ±100 for the full control effect
Bst PK mod – Pyruvate Kinase. purified pyruvate kinase, luminescence ATP production; ribose 5-phosphate activator present at AC10. Potency, µM. actives 1.2% (n = 51,000). AID 361, 2006; in the data active = potency below about 11 µM; inconclusive = mostly about 12 µM to 25 µM;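 the screen sought inhibitors and activators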;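 also: potency is read from the fitted curve at half-maximal effect; scaled between full activation by ribose 5 phosphate and full inhibition by luteolin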
UbGFP stabilizer – Ubiquitin-GFP Assay. 67,000 tested, under 10 active. Potency, µM (highest dose often 45.9 µM), without a hit: at the highest dose activation (GFP accumulation), hits mostly activators. AID 526, 2006. Ubiquitin-GFP reporter cells, proteasome inhibition, GFP fluorescence; response scale: untreated = 0%, 10 µM MG-132 = 100%; active = well fitted activation curve with a large enough effect, not every such curve was filed as active; inconclusive = small, poorly fitted or top-dose-only effect, or another doubt; inactive = no such curve, though single readings can be large or run the other way; also: potency is read from the fitted curve at half-maximal effect
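Proteasome blockade was scored as a rise in GFP-expressing U2OS cells carrying a ubiquitin(G76V)-GFP construct, imaged after 4 hr compound treatment at 37 °C across a 46 uM–2.9 nM series.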
HBB splicing – qHTS Assay for Modulators of Hemoglobin Beta Chain Splicing. Potency, µM (titrated, usually from 46.1 µM), inactives show at the top dose activation, usual class: activators. actives 0.06% (n = 65,000). HBB splicing reporter cell assay, activation; EGFP reporter with mutant IVS2-654 intron; response scale: normalised to 500 nM splice-correcting PNA. AID 925, 2007; also: potency is read from the fitted curve at half-maximal effect; 0% is about no effect
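Compounds were applied for 2 days to HeLa EGFP-654 cells, 500/well in Optimem with 2% FCS. The reporter's EGFP is disrupted by mis-splicing of beta-globin intron IVS2-654. Readout: summed well GFP fluorescence from 488 nm laser scanning; reference was 500 nM antisense […] 654 PNA.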
Epigenetic mod – qHTS Assay for Epigenetic Modulators; mouse C127i GFP locus derepression, cytometry, 30 h; Potency, µM (doses to about 46.1 µM), without a hit: at the top dose GFP derepression (activation); actives 0.09% (n = 68,000); also: % of control where 0% means no effect
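Locus derepression in mouse mammary C127i cells whose integrated CMV-GFP reporter is normally silent; GFP expression after 30 h compound treatment was quantified by counting fluorescent cells.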
USP2a inhib – qHTS Assay for Inhibitors of Ubiquitin-specific Protease USP2a. actives 0.1% (n = 60,000). Potency, µM (doses to about 38.3 µM), for the others: at the top dose activity change, negative = inhibition, hits mostly inhibitors. USP2a enzymatic assay, qHTS inhibition. AID 927, 2007. Ubiquitin carboxyl-terminal hydrolase 2 (Homo sapiens), O75604; also: potency is read from the fitted curve at half-maximal effect; nearly all actives have a fitted effect of over 60% in size
Target sequence (O75604 whole entry, looked up): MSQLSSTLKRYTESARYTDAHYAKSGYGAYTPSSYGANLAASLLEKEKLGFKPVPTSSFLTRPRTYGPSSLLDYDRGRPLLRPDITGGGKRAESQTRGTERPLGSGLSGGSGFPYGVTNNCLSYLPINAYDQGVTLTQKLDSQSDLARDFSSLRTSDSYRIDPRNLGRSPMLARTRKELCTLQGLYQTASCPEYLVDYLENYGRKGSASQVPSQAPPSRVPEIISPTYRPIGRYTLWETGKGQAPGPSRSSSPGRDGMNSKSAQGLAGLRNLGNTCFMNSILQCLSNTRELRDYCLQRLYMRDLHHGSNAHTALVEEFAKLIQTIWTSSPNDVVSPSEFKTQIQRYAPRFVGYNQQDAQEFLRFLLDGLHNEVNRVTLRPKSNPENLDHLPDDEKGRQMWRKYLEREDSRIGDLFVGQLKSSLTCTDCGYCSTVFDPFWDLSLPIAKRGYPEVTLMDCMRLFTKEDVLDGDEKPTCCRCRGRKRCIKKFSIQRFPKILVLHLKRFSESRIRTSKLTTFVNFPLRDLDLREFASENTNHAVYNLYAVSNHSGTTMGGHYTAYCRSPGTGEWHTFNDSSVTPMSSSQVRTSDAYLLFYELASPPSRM
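USP2 core (20nM final) preincubated 30 min RT with compound, then Ub-PLA2 20nM and NBD C6-HPC 20uM final added; buffer 20mM Tris-HCl pH 8.0, 2mM CaCl2. Fluorescence Ex 460/Em 535 read at 0 and 2.5 h; normalized to NEM.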
* = called active by the depositor; ! = a repeat was not active; [ ] = remark or other dose. Most compounds without a hit are left out; they make up all but 1.3% or so of the library. Unless noted, calls follow the shape of the dose curve; as a rule, active = well fitted curve in the direction sought with a large enough effect; inconclusive = small, poorly fitted or top-dose-only effect, or another doubt; inactive = no such curve, though single readings can be large; an effect the other way counts as inactive or inconclusive.

N#CCCCCN1c2cccc3cccc(c23)S1(=O)=O was read as Hsp90 Hop PPI 3%, Bst PK mod 7.9*, UbGFP stabilizer 5%, HBB splicing -2%, Epigenetic mod 1% and USP2a inhib 19%.
`CCN(CC)c1nc(C#N)cc(-c2ccc(OC)cc2)n1` gave Hsp90 Hop PPI 25µM*, Bst PK mod >57, UbGFP stabilizer 0%, HBB splicing 7%[1.84 µM], Epigenetic mod -2% and USP2a inhib -11%.
`CCOc1ccc(C(=O)Nc2c(C(N)=O)oc3ccccc23)cc1` gave Hsp90 Hop PPI 4%, Bst PK mod 4*, UbGFP stabilizer 1%, HBB splicing 0%, Epigenetic mod 0% and USP2a inhib 10%.
O=C1c2ccccc2S(=O)(=O)N1Cc1nnc(-c2ccccc2Br)o1 was read as Hsp90 Hop PPI 3%, UbGFP stabilizer -1%, HBB splicing 0%[57.5 µM], Epigenetic mod 1% and USP2a inhib 30%.
For CN(C)c1oc(-c2ccc(OCc3ccc(Cl)cc3)cc2)nc1C#N the results were Hsp90 Hop PPI -9%, Bst PK mod 0.25*, UbGFP stabilizer 4%, HBB splicing 0%[0.369 µM], Epigenetic mod 7% and USP2a inhib -5%.
`Cc1cc(NC(=O)c2ccccc2)sc1C` gave Hsp90 Hop PPI -8%, UbGFP stabilizer -5%, HBB splicing -1%[9.22 µM], Epigenetic mod -2% and USP2a inhib 7%.
`COc1cc(NC(=O)c2ccc3c(c2)OCO3)ccc1NC(=O)C(C)C` gave Hsp90 Hop PPI -6%, Bst PK mod 7.1*, UbGFP stabilizer 5%, HBB splicing 0%, Epigenetic mod 0% and USP2a inhib 10%.
`Cc1ccc(NC(=O)c2ccc3ccccc3n2)nc1` gave Hsp90 Hop PPI 13%, Bst PK mod 6.9*, UbGFP stabilizer 5%, HBB splicing 1%, Epigenetic mod 0% and USP2a inhib 5%.
O=C(Nc1ccc(-c2cn3ccsc3n2)cc1)C1CCCC1 was read as Hsp90 Hop PPI -11%, Bst PK mod 2.4*, UbGFP stabilizer -1%, HBB splicing -1%, Epigenetic mod 5% and USP2a inhib 18%.
Screening O=C(CCSc1nnnn1-c1ccccc1)N1CCOCC1 returned Hsp90 Hop PPI 0%, Bst PK mod >57, UbGFP stabilizer -8%, HBB splicing 0%, Epigenetic mod -1% and USP2a inhib -1%.
Screening CCCS(=O)(=O)NCCc1csc(-c2cccnc2)n1 returned Hsp90 Hop PPI -6%, UbGFP stabilizer 4% and HBB splicing 0%.
CC(=O)Nc1ccc2nc(-c3ccccn3)[nH]c2c1 was read as Hsp90 Hop PPI inconclusive, Bst PK mod inconclusive, UbGFP stabilizer 10%, Epigenetic mod 2% and USP2a inhib -23%.
Screening CN(C)c1oc(COc2ccc(F)cc2)nc1C#N returned Hsp90 Hop PPI -13%, Bst PK mod >57, UbGFP stabilizer 9%, HBB splicing 0%, Epigenetic mod 8% and USP2a inhib -3%.
O=C(Oc1ccccc1)N1CCC2(CCCN(c3ncccn3)C2)CC1 was read as Hsp90 Hop PPI 3%, UbGFP stabilizer 0%, HBB splicing 1%, Epigenetic mod 7%[9.22 µM] and USP2a inhib inconclusive.
`O=C(c1ccccc1)c1cc(-c2ccccc2)on1` gave Bst PK mod 1.9* and Epigenetic mod 0%[20.6 µM].
OC[C@@H]1O[C@@H](n2cnc3c(NC4CCCC4)ncnc32)[C@@H](O)[C@H]1O was read as Hsp90 Hop PPI -10%, UbGFP stabilizer -5%, HBB splicing 1%, Epigenetic mod 0% and USP2a inhib -8%.
